Bioassay records (PubChem)
TWEAK-Fn14 inh: blocks TWEAK-Fn14 interaction in a reporter cell assay | TWEAK-stimulated Fn14 reporter cells, luciferase luminescence, 8 h | inhibition, % at 10 µM | 2% of 360,000 active | AID 1159606; in the data active means inhibition above about 50%
CF NFkB inh: inhibitors of cystic fibrosis induced NF-kB; KKLEB NF-kB-GFP reporter, PAF-induced, GFP fluorescence overnight; inhibition, % at 5 µM; 0.86% of 360,000 active;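 active means at least 50% inhibition at 5 µM, scaled per plate between neutral and stimulator controls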;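 further: PAF is a Pseudomonas aeruginosa culture filtrate used as stimulus; plate controls were PAF-stimulated DMSO wells for no effect and unstimulated DMSO wells for full effect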
TROY signal inh: inhibitors of TROY-dependent NF-kB signaling; AID 1347056; Q293 LMP1-TROYcd NF-kB luciferase reporter, 4 h; 0.98% of 360,000 active; inhibition, % at 10 µM;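 active means compounds whose plate-normalised and pattern-corrected inhibition of the luciferase reporter signal at the single screening dose is 50% or more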
HIF-2a inh: inhibitors of HIF-2a; 786-0 RCC cells HIF-2a reporter, luciferase luminescence, overnight; inhibition, % at 18.8 µM; 0.72% of 360,000 active;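 active means inhibition of the luminescence signal of 40% or more relative to plate controls, in a single-dose primary screen at 18.75 µM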
KKLEB cytotox: counter-screen for CF NF-kB inhibitors: cytotoxicity; 0.36% of 360,000 active; KKLEB CF airway cells viability, ATPlite luminescence, overnight; hits give low values; cells stimulated with P. aeruginosa culture filtrate; activity change (cytotoxicity), % at 5 µM;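 active means corrected activity change at or below -50% at 5 µM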
Peg3 promoter: Peg3 promoter activity inhibition | HeLa PEG-Prom luciferase reporter, luminescence, overnight | 1.7% of 360,000 active | inhibition, % at 20 µM;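 active means inhibition of at least 50% at 20 µM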
An asterisk follows results filed as active. Rows were chosen to be rich in hits. Some 3.9% of all compounds tested hit in one or more screens of this group.

SMILES	TWEAK-Fn14 inh	CF NFkB inh	TROY signal inh	HIF-2a inh	KKLEB cytotox	Peg3 promoter
Cc1ccc(S(=O)(=O)CC(=O)N2CC(C)OC(C)C2)cc1 (centres undefined)	10	0	1	6	4	6
C=CCN1C(=O)/C(=C/c2ccc(OC(C)=O)c(OCC)c2[N+](=O)[O-])SC1=S	60*	54*	43	-133	-44	-49
CC(=O)Nc1ccc2c(c1)Cc1ccc(Cl)cc1-2	-14	-3	-38	-208	-10	-191
NC(=O)/C=C/C(=O)Nc1ccc(Cl)cc1	2	-5	3	13	-12	63*
COc1ccccc1N(C)S(=O)(=O)c1ccc(C(=O)NCCc2ccc(F)cc2)cc1	53*	-7	6	12	-1	16
Cc1ccc2c(C)nc(Nc3nc(CSc4nnnn4-c4ccccc4)cc(=O)[nH]3)nc2c1	34	10	0	18	6	53*
COc1cc(-c2cc(C(=O)Nc3cc(S(=O)(=O)N4CCOCC4)ccc3O)c3ccccc3n2)cc(OC)c1OC	10	-27	2	14	8	27
COC(=O)Nc1c(C(=O)OC)cc(OC)c(OC)c1OC	-11	2	0	5	-4	-3
CCN(CC(=O)NC(C)(C)C)C(=O)c1ccccc1SCC(=O)NC1CCCCCCC1	6	-29	14	0	24	11
Cc1ccc(NC(=O)c2nc[nH]c2C(=O)NCCN(CCNC(=O)c2[nH]cnc2C(=O)Nc2ccc(C)cc2)CCNC(=O)c2[nH]cnc2C(=O)Nc2ccc(C)cc2)cc1	19	21	-18	-25	-23	24
O=C(COC(=O)CN1C(=O)c2cccc([N+](=O)[O-])c2C1=O)NC1CCS(=O)(=O)C1 (centres undefined)	-8	6	8	11	8	-3
C=CC[C@H](CC(=O)N[C@H](CO)Cc1ccccc1)C(=O)N[C@H](COC(=O)[C@@H](CC=C)Cc1ccc(F)cc1)Cc1c[nH]c2ccccc12	13	-12	10	10	10	-10
O=C(Nc1nc(-c2nc3ccccc3s2)cs1)c1ccc(S(=O)(=O)N2CCOCC2)cc1	78*	55*	64*	-285	-49	-123
CN(C)CCCNC(=O)C[C@H]1C[C@H](C(=O)N2CCOCC2)[C@@]2(CCC3CCCC3)c3[nH]c4cc(-c5ccco5)ccc4c3CCN2C1=O	-41	26	22	-9	-3	95*
O=S(=O)(Nc1cc(C(F)(F)F)ccc1N1CCOCC1)c1ccc2ccccc2c1	10	23	16	22	-4	50*
Cc1ccc(-c2nnc(CSc3nnc(COc4ccccc4)n3-c3ccccc3)o2)cc1	-1	4	-11	-16	0	-6
CCOc1ccc(-n2nnnc2-c2nc3ccccc3s2)cc1	74*	70*	62*	-65	-70*	-74
O=C(Nc1nc(-c2ccc(S(=O)(=O)N3CCOCC3)cc2)cs1)c1ccccc1	85*	5	53*	-11	-1	27
CCOc1ccc(-c2cc(CCCC(=O)N3CCN(c4ccc(OC)cc4)CC3)no2)cc1	42	22	20	50*	8	7
CCOc1ccc(-c2cc(C(=O)Nc3ccc(C)c(NS(C)(=O)=O)c3)[nH]n2)c(C)c1	52*	-13	39	-47	4	-4
COc1ccc(N2CCc3c(C)nc4c(OC)cc(OC)cc4c32)c(OC)c1	-45	-6	7	16	2	14
Cc1ccc(-n2nc3ccc(N)cc3n2)cc1	-33	-17	-48	2	-4	-127
O=C(Nc1c(C(=O)N2CCN(c3ccccn3)CC2)oc2ccccc12)c1cccc([N+](=O)[O-])c1	-9	-19	10	-14	15	0
CCOC(=O)c1cc2ccc3ccccc3c2oc1=O	-27	-45	-36	-13	2	-1
COc1ccc(OC)c2sc(NNC(=O)COc3ccccc3)nc12	1	-6	10	6	1	8
SMILES	TWEAK-Fn14 inh	CF NFkB inh	TROY signal inh	HIF-2a inh	KKLEB cytotox	Peg3 promoter
Cc1cc(COc2ccccc2)oc1C(=O)O	90*	6	58*	-42	-19	25
O=C(O)Cn1cc(/C=c2/sc3nc4ccccc4n3c2=O)c2ccccc21	-24	-5	35	-279	12	-297
COc1ccc(C2(c3ccc(OC)cc3)NC(=O)N(CC(=O)NCC(C)c3ccccc3)C2=O)cc1 (centres undefined)	21	-18	13	18	-10	18
CC(C)c1nnc(NC(=O)c2sc3ccccc3c2Cl)s1	-20	-23	-26	-228	0	-356
C=CCNCCCCOc1cccc(Br)c1	-3	-5	15	11	6	6
C[C@@H]1O[C@@H](O[C@H]2[C@H](Oc3cc(O)c4c(c3)OC(c3ccc(O)cc3)CC4=O)O[C@H](CO)[C@@H](O)[C@@H]2O)[C@H](O)[C@H](O)[C@H]1O (some centres undefined)	-5	-6	-16	1	-54*	-2
CCNC(=O)c1cccc(NC(=O)c2cc(C3CC3)nc3c2cnn3C(C)C)c1	7	2	-6	3	-1	42
CCOC(=O)c1sc(=NC(=O)c2ccc(Cl)s2)n(C)c1C	40	-4	54*	-237	-11	-227
Cc1nn(-c2ccccc2)c(C)c1-c1nnc(-c2c(C)nn(-c3ccccc3)c2C)o1	33	34	50*	-6	-20	14
C#CCOCCOCCOCCNc1nc(N2CCN(C(=O)CCCCCCCCCCNC(=O)[C@H]([C@@H](C)CC)n3cc(CCCCCN)nn3)CC2)nc(N2CCN(C(=O)CCCCCCCCCCNC(=O)[C@H](CO)n3cc(CCCCCN)nn3)CC2)n1	-21	-22	21	-3	-6	99*
Cc1[nH]c(C)c2c(=O)n(Cc3ccc(Cl)cc3)ncc12	-70	-2	-8	17	-4	8
O=C(Nc1ccc2c(c1)OCO2)c1ccc(Br)c(S(=O)(=O)N2CCCC2)c1	38	0	9	-87	1	-55
NC(c1csc(NC(=O)Nc2ccccc2Cl)n1)C1CCCCC1 (centres undefined)	-21	14	-12	-18	-13	95*
O=c1c2ccccc2ncn1-c1ccc(Cl)c(Cl)c1	-44	10	-76	-49	-2	-38
CCOc1ccccc1N1CCN(c2ncnc3scc(-c4ccc(OC)cc4)c23)CC1	40	36	59*	22	-8	59*
Cc1sc2ncnc(N3CCC(C(=O)N(C)CC(=O)Nc4cccc(F)c4)CC3)c2c1C	65*	40	41	11	-8	34
Cc1ccc(/C=N/NC(=O)c2nnn(-c3nonc3N)c2CN(C)C2CCCCC2)cc1	-42	18	-5	8	-13	6
Cn1c(=O)c2[nH]c(CCCCCCCCc3nc4ccccc4[nH]3)nc2n(C)c1=O	70*	16	41	0	-14	23
COc1ccc(N2CCN(c3cc(C)c4ccc(O)cc4n3)CC2)cc1	0	1	-24	-9	16	-14
CC1(C(=O)NCc2cccnc2)CCN1C(=O)c1cccc(F)c1 (centres undefined)	22	17	-13	6	6	3
Nc1ncnc2c1nc(-c1ccccc1)n2C1OC(CO)C(O)C1O (centres undefined)	4	5	4	10	2	-2
O=C(NCc1ccccc1Cl)c1ccc(S(=O)(=O)N2CCCC2)cc1	-5	9	-5	16	-11	52*
